Laboratory results published in PubChem BioAssay (NCI).
The panel holds about 83,000 compounds, 20% with a hit somewhere; the sample as a whole holds those more often.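 Plates (96-well) were seeded with cells, treated with compound at one concentration, and incubated for 48 hours before percent growth was determined.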 Unmarked numbers belong to inactive results. Activity calls are given as the source filed them. How the source made its calls: active means growth percent below 10; inactive means the rest.

Legend:
Experiment in all cases: NCI-60 one-dose screen, 48 h (100 = growth as untreated, 0 = no growth, -100 = all killed)
Conditions in all cases: 10 µM unless noted
[1] = tested on: HCT-15 colon
[2] = tested on: HT29 colon
[3] = tested on: SNB-75 CNS
[4] = tested on: SNB-19 CNS
[5] = tested on: PC-3 prostate
[6] = tested on: SK-MEL-5 melanoma
[7] = tested on: UACC-62 melanoma
[8] = tested on: LOX IMVI melanoma
[9] = tested on: SK-MEL-28 melanoma
[10] = tested on: SK-MEL-2 melanoma
[11] = tested on: SN12C renal
[12] = tested on: UO-31 renal
[13] = tested on: TK-10 renal
[14] = tested on: ACHN renal
[15] = tested on: CAKI-1 renal
[16] = tested on: A498 renal
[17] = tested on: CCRF-CEM leukemia
[18] = tested on: MOLT-4 leukemia
[19] = tested on: EKVX NSCLC

Compound | growth [1] [%] | growth [2] | growth [3] | growth [4] [%] | growth [5] | growth [6] | growth [7] | growth [8] | growth [9] [%] | growth [10] | growth [11] | growth [12] | growth [13] [%] | growth [14] | growth [15] | growth [16] | growth [17] | growth [18] | growth [19] [%]
Oc1ccccc1/C=N/Nc1ccc2ccccc2n1 | 25.2 | 48.9% | 31.9% | 67.6 | 57.3% | 51.3% | 40.6% | 42.3% | 74.1 | 64.5% | 61.8% | 16.4% | 62.8 | 40.6% | 15.3% | 107% | 10.7% | 7.34% (active) | –
C[C@@H]1CC[C@@H]2[C@@H]1[C@H](OC(=O)/C=C/c1ccccc1)[C@]1(c3ccccc3)C[C@@H](OC(=O)CO)[C@@]2(C)O1 | 97.7 | 92.2% | 90.2% | 96 | 80.5% | 94.8% | 75.4% | 97.8% | 101 | 97.7% | 21.8% | -68.1% (active) | 98.6 | 4.8% (active) | – | -22.3% (active) | 93% | 92.1% | 88.4
CC(C)CC(CC1=CCC2CC1C2(C)C)C1=C(O)C(C)(C)C(=O)C(C)(C)C1=O (stereo not drawn) | 13.5 | 1.62% (active) | 19.7% | 16 | 5.09% (active) | -31.2% (active) | 9.64% (active) | 6% (active) | 28.8 | -18.2% (active) | 3.56% (active) | 8.44% (active) | 15.6 | 3.98% (active) | 6.44% (active) | – | 1.78% (active) | -24% (active) | 20
O=C1C=CC(=O)c2c1nc1n2CCCC1 | 103 | 35.5% | 131% | 63.9 | 89.7% | 22% | 71.4% | 48.8% | 68.3 | 70.6% | 74% | 91.1% | 109 | 81.1% | 95.7% | 96.3% | 58.8% | 90.3% | 104
Cc1ccc2c(NCCCN(C)C)c3c(C)nn(C)c3nc2c1 | 29 | 18% | 25.5% | 63 | 29.2% | 51.3% | 58.8% | 15.5% | 57.1 | 44% | 42.9% | 26.5% | 28.4 | 27.2% | 14.5% | 28.3% | 31.7% | 10.7% | –
COC(/C=C/c1ccc([N+](=O)[O-])cc1)OC | 116 | 94.7% | 85.9% | 91.2 | 95.1% | 98.3% | 89.9% | 8.46% (active) | 93.5 | 99% | 92.8% | 93.2% | 103 | 107% | 102% | 111% | 39.6% | 69.4% | 101
Nc1ccc(Nc2nccc(-c3ccc4ccccc4c3)n2)cc1 | 25 | 14.3% | 39% | 62.9 | 58.7% | 47.3% | 32.2% | 38.1% | 57.2 | 5.47% (active) | 46.8% | 45.7% | 58.7 | 45.6% | – | 16.6% | 27.3% | 20.2% | 61
Cc1cc(Nc2nc(-c3cccnc3)nc3ccccc23)n[nH]1 | 29.7 | 23.4% | -32.9% (active) | 77.6 | 58.7% | 73.8% | 49.3% | 20.1% | 50.5 | 38.8% | 58.9% | 60.4% | 59.8 | 38% | 2.35% (active) | -19.7% (active) | 57.3% | 89.5% | –
O=C(NC(Cc1ccccc1)C(=O)CCl)OCc1ccccc1 (stereo not drawn) | 58.6 | 53.6% | 83.7% | 82.2 | 67.5% | 75.9% | 68% | -7.12% (active) | 85.8 | 8.62% (active) | 56.7% | 59.6% | 84.8 | 72% | 48.2% | 98.7% | -4.62% (active) | 12.2% | –
CCOC(=O)C(Cc1cc(I)c(O)c(I)c1)NC(=O)c1ccccc1 (stereo not drawn) | 98.6 | 99.9% | 94.5% | 99.3 | 99.1% | 100% | 92.2% | 103% | 101 | 97.6% | 97.6% | 92.2% | 88.4 | 93.5% | 95.7% | 78.7% | 95.3% | 91.5% | 101
CSc1nc(NCCO)c(C#N)c(-c2cccc(N)c2)n1 | 98.1 | 108% | 58.5% | 96 | 94.7% | 96.5% | 94.8% | 93.5% | 116 | 108% | 94.7% | 74.6% | 145 | 92.3% | 80.3% | 83.7% | 94.9% | 95.6% | 81.4
O=C(Nc1ccc(F)cc1)Nc1ccc(CCO)cc1 | 102 | 103% | 72.6% | 107 | 108% | 104% | 107% | 111% | 106 | 112% | 101% | 94.1% | 112 | 110% | 103% | 85.9% | 107% | 102% | –
c1c2c(cc3c1OCO3)Cc1cc3c(cc1Cc1cc4c(cc1C2)OCO4)OCO3 | 103 | 108% | 73% | 106 | 99.8% | 108% | 108% | 95.8% | 103 | 115% | 98.5% | 95.7% | 116 | 101% | 89.9% | 107% | 112% | 116% | –
CCOC(=O)/C=C/C(=O)[C@H](CC(C)C)NC(=O)[C@H](Cc1ccccc1)NC(=O)OCc1ccccc1 | 15.5 | 57.9% | 69.2% | 93.7 | 68.3% | 97.5% | 14.4% | -82.9% (active) | 34.7 | 99.8% | 57.2% | 44.7% | 50.1 | 47.5% | 74.8% | 77.6% | -18.5% (active) | 0.254% (active) | 100
COc1cccc(-n2cc(-c3nc(Nc4cc(C)[nH]n4)c4ccccc4n3)nn2)c1 | 29.7 | 65.5% | -10.2% (active) | 73.1 | 55.3% | -42% (active) | 50.8% | 66.5% | 64 | 50.9% | 41% | 15.4% | 33.3 | 24% | 2.59% (active) | 36.1% | 32.6% | 11% | –
CCCNc1nc(SC)nc(-c2cccc(N)c2)c1C#N | 102 | 116% | 54.5% | 91.6 | 93.6% | 97.2% | 89.4% | 94.1% | 121 | 111% | 90.1% | 76.8% | 150 | 97.7% | 73% | – | 108% | 101% | 82.6
